# Measured values taken from publication PMC7826789 (International Journal of Molecular Sciences, 2021).
# How the values were obtained:
# Conditions in all cases: Compound Concentration (nM):1000
# AAK1 = test system: AAK1
# [1] = test system: ABL1(E255K)-phosphorylated
# [2] = test system: ABL1(F317I)-nonphosphorylated
# [3] = test system: ABL1(F317I)-phosphorylated
# [4] = test system: ABL1(F317L)-nonphosphorylated
# [5] = test system: ABL1(F317L)-phosphorylated
# [6] = test system: ABL1(H396P)-nonphosphorylated
# [7] = test system: ABL1(H396P)-phosphorylated
# [8] = test system: ABL1(M351T)-phosphorylated
# [9] = test system: ABL1(Q252H)-nonphosphorylated
# 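Further: KINOMEscan scanMAX binding as percent activity remaining versus control; lower means stronger binding.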
structure (smiles),measurement,setting,value
Nc1ncnc2occ(-c3ccc(NC(=O)Nc4cc(C(F)(F)F)ccc4F)cc3)c12 [GW770249X],Percent Control,AAK1,96%
same,Percent Control,[1],78%
same,Percent Control,[2],67%
same,Percent Control,[3],61%
same,Percent Control,[4],7.8%
same,Percent Control,[5],54%
same,Percent Control,[6],2.9%
same,Percent Control,[7],72%
same,Percent Control,[8],45%
same,Percent Control,[9],0%
NS(=O)(=O)c1ccc(N/N=C2\C(=O)Nc3ccc(C(=O)NCc4ccncc4)cc32)cc1 [GW300657X],Percent Control,AAK1,29%
same,Percent Control,[1],79%
same,Percent Control,[2],85%
same,Percent Control,[3],81%
same,Percent Control,[4],92%
same,Percent Control,[5],54%
same,Percent Control,[6],63%
same,Percent Control,[7],82%
same,Percent Control,[8],91%
same,Percent Control,[9],78%
Cl.O=C(Nc1ccc(Oc2ccc3[nH]c(NC(=O)c4ccccc4)nc3c2)cc1)Nc1cc(C(F)(F)F)ccc1F [GW709042A],Percent Control,AAK1,100%
same,Percent Control,[1],83%
same,Percent Control,[2],43%
same,Percent Control,[3],76%
same,Percent Control,[4],26%
same,Percent Control,[5],80%
same,Percent Control,[6],9.9%
same,Percent Control,[7],67%
same,Percent Control,[8],62%
same,Percent Control,[9],8%
Cl.O=C(O[C@H]1CN[C@H](C#Cc2cc3ncnc(Nc4ccc5c(cnn5Cc5ccccc5)c4)c3s2)C1)N1CCOCC1 [GSK200398A],Percent Control,AAK1,87%
same,Percent Control,[1],88%
same,Percent Control,[2],89%
same,Percent Control,[3],85%
same,Percent Control,[4],100%
same,Percent Control,[5],52%
same,Percent Control,[6],80%
same,Percent Control,[7],90%
same,Percent Control,[8],100%
same,Percent Control,[9],84%
COc1cc(C)c(N(C)C(=O)CN(C)C)cc1Nc1nc(Nc2cccc(F)c2C(N)=O)c2cc[nH]c2n1 [GSK2219385],Percent Control,AAK1,94%
same,Percent Control,[1],95%
same,Percent Control,[2],55%
same,Percent Control,[3],97%
same,Percent Control,[4],100%
same,Percent Control,[5],56%
same,Percent Control,[6],51%
same,Percent Control,[7],99%
same,Percent Control,[8],100%
same,Percent Control,[9],62%
CCc1ccc(Oc2nccc(-c3c(-c4ccc(F)cc4)ncn3C3CCNCC3)n2)cc1 [SB-242719],Percent Control,AAK1,100%
same,Percent Control,[1],63%
same,Percent Control,[2],87%
same,Percent Control,[3],80%
same,Percent Control,[4],100%
same,Percent Control,[5],98%
same,Percent Control,[6],77%
same,Percent Control,[7],67%
same,Percent Control,[8],98%
same,Percent Control,[9],68%
COC(=O)Nc1nc2ccc(Oc3ccc(NC(=O)Nc4cc(C(F)(F)F)ccc4F)cc3)cc2s1.Cl [GW693917A],Percent Control,AAK1,100%
same,Percent Control,[1],28%
same,Percent Control,[2],4.5%
same,Percent Control,[3],36%
same,Percent Control,[4],3.6%
same,Percent Control,[5],14%
same,Percent Control,[6],0%
same,Percent Control,[7],15%
same,Percent Control,[8],12%
same,Percent Control,[9],0%
COc1cc2ncn(-c3cc(O[C@H](C)c4ccccc4Cl)c(C(N)=O)s3)c2cc1OC [GSK237701A],Percent Control,AAK1,29%
same,Percent Control,[1],81%
same,Percent Control,[2],100%
same,Percent Control,[3],86%
same,Percent Control,[4],92%
same,Percent Control,[5],71%
same,Percent Control,[6],20%
same,Percent Control,[7],78%
same,Percent Control,[8],56%
same,Percent Control,[9],46%
C[C@@H](Oc1cc(-n2cnc3ccc(OC4CCN(C)CC4)cc32)sc1C(N)=O)c1ccccc1Cl [GSK579289A],Percent Control,AAK1,62%
same,Percent Control,[1],44%
same,Percent Control,[2],52%
same,Percent Control,[3],87%
same,Percent Control,[4],100%
same,Percent Control,[5],78%
same,Percent Control,[6],43%
same,Percent Control,[7],56%
same,Percent Control,[8],80%
same,Percent Control,[9],46%
CCS(=O)(=O)c1ccc(OC)c(Nc2ncc(-c3cccc(OC)c3)o2)c1 [GW580509X],Percent Control,AAK1,100%
same,Percent Control,[1],5%
same,Percent Control,[2],90%
same,Percent Control,[3],40%
same,Percent Control,[4],45%
same,Percent Control,[5],6.2%
same,Percent Control,[6],1.4%
same,Percent Control,[7],7.9%
same,Percent Control,[8],6.5%
same,Percent Control,[9],6.8%
COc1ccc2cc(-c3c(-c4ccncc4)nc(-c4ccc(S(C)(=O)=O)cc4C)n3C)ccc2c1 [SB-633825],Percent Control,AAK1,83%
same,Percent Control,[1],80%
same,Percent Control,[2],100%
same,Percent Control,[3],65%
same,Percent Control,[4],83%
same,Percent Control,[5],74%
same,Percent Control,[6],58%
same,Percent Control,[7],78%
same,Percent Control,[8],81%
same,Percent Control,[9],63%
Cl.O=C(Nc1ccc(Oc2ccc3[nH]c(NC(=O)c4ccco4)nc3c2)cc1)Nc1cc(C(F)(F)F)ccc1F [GW683134A],Percent Control,AAK1,100%
same,Percent Control,[1],39%
same,Percent Control,[2],20%
same,Percent Control,[3],53%
same,Percent Control,[4],6.8%
same,Percent Control,[5],54%
same,Percent Control,[6],0.7%
same,Percent Control,[7],20%
same,Percent Control,[8],22%
same,Percent Control,[9],5.5%
CC1=C(C(=O)Nc2ccc3[nH]ncc3c2)C(c2ccc(Cl)c(Cl)c2)CC(=O)N1 (stereo not shown) [GSK299115A],Percent Control,AAK1,73%
same,Percent Control,[1],96%
same,Percent Control,[2],100%
same,Percent Control,[3],72%
same,Percent Control,[4],75%
same,Percent Control,[5],74%
same,Percent Control,[6],79%
same,Percent Control,[7],95%
same,Percent Control,[8],87%
same,Percent Control,[9],75%
CN1CCN(C(=O)c2ccc(NC(=O)Nc3ccc(N(C)c4ccnc(Nc5ccc(CS(C)(=O)=O)cc5)n4)cc3)cc2)CC1.Cl [GW830263A],Percent Control,AAK1,19%
same,Percent Control,[1],38%
same,Percent Control,[2],96%
same,Percent Control,[3],69%
same,Percent Control,[4],51%
same,Percent Control,[5],34%
same,Percent Control,[6],1.4%
same,Percent Control,[7],32%
same,Percent Control,[8],20%
same,Percent Control,[9],6.1%
NS(=O)(=O)c1ccc(N/N=C2\C(=O)Nc3ccc(Cl)cc32)cc1 [GW280670X],Percent Control,AAK1,94%
same,Percent Control,[1],100%
same,Percent Control,[2],99%
same,Percent Control,[3],96%
same,Percent Control,[4],100%
same,Percent Control,[5],100%
same,Percent Control,[6],81%
same,Percent Control,[7],100%
same,Percent Control,[8],100%
same,Percent Control,[9],81%
COc1cc(C=NNc2ncnc3c2cnn3-c2ccccc2)ccc1O [GW513184X],Percent Control,AAK1,91%
same,Percent Control,[1],15%
same,Percent Control,[2],92%
same,Percent Control,[3],92%
same,Percent Control,[4],100%
same,Percent Control,[5],91%
same,Percent Control,[6],4.7%
same,Percent Control,[7],26%
same,Percent Control,[8],25%
same,Percent Control,[9],8.4%
COc1cccc(-c2c[nH]c3c(N/N=C/c4ccncc4)ncnc23)c1 [GW814408X],Percent Control,AAK1,69%
same,Percent Control,[1],0.7%
same,Percent Control,[2],100%
same,Percent Control,[3],66%
same,Percent Control,[4],61%
same,Percent Control,[5],19%
same,Percent Control,[6],0%
same,Percent Control,[7],0.2%
same,Percent Control,[8],0.3%
same,Percent Control,[9],0%
NS(=O)(=O)c1ccc(Nc2ncc(-c3ccccc3)o2)cc1 [GW572399X],Percent Control,AAK1,94%
same,Percent Control,[1],81%
same,Percent Control,[2],99%
same,Percent Control,[3],87%
same,Percent Control,[4],86%
same,Percent Control,[5],100%
same,Percent Control,[6],35%
same,Percent Control,[7],87%
same,Percent Control,[8],83%
same,Percent Control,[9],78%
Cl.O=S1CCN(Cc2ccc(-c3ccc4ncnc(Nc5ccc(OCc6ccccc6)c(F)c5)c4c3)o2)CC1 [GW576924A],Percent Control,AAK1,100%
same,Percent Control,[1],100%
same,Percent Control,[2],100%
same,Percent Control,[3],96%
same,Percent Control,[4],100%
same,Percent Control,[5],70%
same,Percent Control,[6],99%
same,Percent Control,[7],100%
same,Percent Control,[8],100%
same,Percent Control,[9],100%
O=C1Nc2ccc(C(=O)c3ccco3)cc2C1=Cc1cc(Cl)c(O)c(Cl)c1 [GW406108X],Percent Control,AAK1,30%
same,Percent Control,[1],68%
same,Percent Control,[2],89%
same,Percent Control,[3],79%
same,Percent Control,[4],100%
same,Percent Control,[5],71%
same,Percent Control,[6],60%
same,Percent Control,[7],87%
same,Percent Control,[8],70%
same,Percent Control,[9],71%
COc1ccccc1-c1cc(/C=C2\C(=O)Nc3ncc(Br)cc32)cc(Br)c1O [GW442130X],Percent Control,AAK1,87%
same,Percent Control,[1],83%
same,Percent Control,[2],100%
same,Percent Control,[3],100%
same,Percent Control,[4],100%
same,Percent Control,[5],100%
same,Percent Control,[6],48%
same,Percent Control,[7],85%
same,Percent Control,[8],100%
same,Percent Control,[9],94%
CN(C)CCNC(=O)Nc1ccc(N(C)c2ccnc(Nc3ccc(CS(C)(=O)=O)cc3)n2)cc1.Cl [GW830900A],Percent Control,AAK1,20%
same,Percent Control,[1],82%
same,Percent Control,[2],93%
same,Percent Control,[3],84%
same,Percent Control,[4],91%
same,Percent Control,[5],84%
same,Percent Control,[6],38%
same,Percent Control,[7],82%
same,Percent Control,[8],73%
same,Percent Control,[9],47%
CC(C)COC(=O)c1ccc2c(c1)/C(=C/Nc1ccc(S(N)(=O)=O)cc1)C(=O)N2 [GW416981X],Percent Control,AAK1,26%
same,Percent Control,[1],100%
same,Percent Control,[2],100%
same,Percent Control,[3],83%
same,Percent Control,[4],100%
same,Percent Control,[5],100%
same,Percent Control,[6],75%
same,Percent Control,[7],100%
same,Percent Control,[8],100%
same,Percent Control,[9],95%
Cl.c1ccc(Cc2nc3ccc(Nc4ncnc5ccccc45)cc3[nH]2)cc1 [GR269666A],Percent Control,AAK1,100%
same,Percent Control,[1],100%
same,Percent Control,[2],100%
same,Percent Control,[3],88%
same,Percent Control,[4],100%
same,Percent Control,[5],92%
same,Percent Control,[6],86%
same,Percent Control,[7],100%
same,Percent Control,[8],100%
same,Percent Control,[9],98%
CCS(=O)(=O)c1ccc(OC)c(Nc2ncc(-c3cccc(F)c3)o2)c1 [GW621970X],Percent Control,AAK1,100%
same,Percent Control,[1],6.7%
same,Percent Control,[2],98%
same,Percent Control,[3],51%
same,Percent Control,[4],47%
same,Percent Control,[5],5.4%
same,Percent Control,[6],1.1%
same,Percent Control,[7],9.3%
same,Percent Control,[8],6.6%
same,Percent Control,[9],4.5%
COc1cc(/C=N/Nc2ncnc3[nH]ncc23)ccc1O [GW578748X],Percent Control,AAK1,34%
same,Percent Control,[1],0.8%
same,Percent Control,[2],100%
same,Percent Control,[3],37%
same,Percent Control,[4],56%
same,Percent Control,[5],23%
same,Percent Control,[6],0%
same,Percent Control,[7],1.3%
same,Percent Control,[8],0%
same,Percent Control,[9],0%
CC1=C(C(=O)Nc2ccc3[nH]ncc3c2)C(c2ccc3ccccc3c2)CC(=O)N1 (stereo not shown) [GSK270822A],Percent Control,AAK1,81%
same,Percent Control,[1],83%
same,Percent Control,[2],100%
same,Percent Control,[3],67%
same,Percent Control,[4],87%
same,Percent Control,[5],68%
same,Percent Control,[6],59%
same,Percent Control,[7],86%
same,Percent Control,[8],80%
same,Percent Control,[9],50%
NS(=O)(=O)c1ccc(N/N=C2\C(=O)Nc3ccc(-c4cnco4)cc32)cc1 [GW276655],Percent Control,AAK1,14%
same,Percent Control,[1],63%
same,Percent Control,[2],69%
same,Percent Control,[3],59%
same,Percent Control,[4],75%
same,Percent Control,[5],74%
same,Percent Control,[6],58%
same,Percent Control,[7],83%
same,Percent Control,[8],92%
same,Percent Control,[9],85%
